Here are results for eight compounds from PubChem BioAssay.

Values joined by “and” are separate entries in the source; they are usually repeats but may differ in a detail not shown here. Identical values can stand only once. Active and inactive are the calls of the source. Unless noted, no rule for the calls is given here.

Test [1] can be described thus: A549 cell viability effects, profiling panel, calcein-AM fluorescence, 48 h, basal (AID 1162). Also: test concentration not given here. Conditions: higher = more signal.
A short description of test [2]: adipocyte viability effects, profiling panel, cell-based, 3T3-L1 adipocytes, calcein-AM fluorescence, 48 h, basal (AID 1163). Also: test concentration not given here. Conditions: 3T3-L1 adipocytes viability, higher = more signal.
Test [3] can be described thus: HepG2 cell viability effects, profiling panel, calcein-AM fluorescence, 48 h, basal (AID 1164). Also: test concentration not given here. The note with it: higher = more signal.
Test [4] can be described thus: MM1S cell viability effects, profiling panel, calcein-AM fluorescence, 48 h, basal (AID 1165).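 Also: viability of MM1S multiple myeloma cells under basal unstimulated conditions; test concentration not given here.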 Conditions: higher = more signal.
Test [5] in a line: basal RPMI8226 viability, no added stimulus, profiling panel, cell-based, calcein-AM fluorescence, 48 h, PK04 Diversity Set (AID 1166).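 Also: cells grown under basal conditions without added stimulus; test concentration not given here.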 The note with it: higher = more signal; RPMI8226 myeloma viability, calcein-AM fluorescence, 48 h unless noted.
Test [6] can be described thus: basal HepG2 mitochondrial membrane potential changes, profiling panel, cell-based, JC-1 fluorescence, 24 h, 100 nL compound (AID 1167). Also: test concentration not given here. The note with it: higher = more signal.
Test [7] is described as follows: basal 3T3-L1 adipocyte mitochondrial potential changes, profiling panel, cell-based, JC-1 fluorescence, 3T3-L1 adipocytes, 24 h, 100 nL compound (AID 1168). Also: test concentration not given here. Conditions: JC-1 mitochondrial fluorescence; higher = more signal, called active from +8 up or from −8 down unless noted.
Test [8] is described as follows: basal RPMI8226 mitochondrial membrane potential changes, profiling panel, cell-based, JC-1 fluorescence, 24 h, 100 nL compound (AID 1169). Also: test concentration not given here. The note with it: higher = more signal; RPMI8226 myeloma, JC-1 mitochondrial potential fluorescence, 24 h unless noted.
Test [9] can be described thus: basal MM1S mitochondrial membrane potential changes, profiling panel, cell-based, JC-1 fluorescence, 24 h, 100 nL compound (AID 1170). Also: test concentration not given here. The note with it: higher = more signal.
Test [10] in a line: A549 lung cancer cell viability effects, profiling panel, resazurin fluorescence, 24 h, PK04 Diversity Set (AID 1171). Also: test concentration not given here. The note with it: higher = more signal, called active from +8 up or from −8 down unless noted. A general note: Alamar Blue is a resazurin reagent that responds to reducing activity.
Test [11] is described as follows: HepG2 liver cancer cell viability effects, profiling panel, resazurin fluorescence, 24 h, PK04 Diversity Set (AID 1172). Also: test concentration not given here. The note with it: higher = more signal.
The nature of test [12]: basal S. cerevisiae growth modulation, no modifier, primary screen, OD600, strain BY4716, 24 h, basal condition (AID 1173). The note with it: OD600, 24 h; higher = more signal, called active from +8 up or from −8 down unless noted.
Test [13] is described as follows: MM1S myeloma cell viability, profiling panel, resazurin fluorescence, basal, 24 h, PK04 Diversity Set (AID 1174).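 Also: MM1S multiple myeloma cell line; test concentration not given here.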 Conditions: higher = more signal, called active from +8 up or from −8 down unless noted.
Test [14] has as its target Dihydroorotate dehydrogenase (quinone), mitochondrial (Plasmodium falciparum (isolate 3D7)) (UniProt Q08210). Kind of test: PfDHODH enzyme inhibitors, primary screen, biochemical, C-terminal His tag, absorbance 600 nm (AID 1175).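 Also: recombinant parasite enzyme with a five histidine tag at its C terminus; test concentration not given here.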 The note with it: DCIP absorbance 600 nm; higher = more signal, called active from +8 up or from −8 down unless noted.
Test [15] in a line: P. aeruginosa biofilm formation inhibitors, primary screen, strain PAO1, LB-PBS medium, absorbance 600 nm (AID 1176). Also: test concentration not given here. The note with it: P. aeruginosa PAO1 growth/biofilm, A600, 12 h; higher = more signal.
Test [16] in a line: S. cerevisiae RM11-1a growth modifiers, primary screen, strain RM11-1a, OD600, basal, 24 h (AID 1177).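 Also: cultures grown under basal conditions with no added stressor; test concentration not given here.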 Conditions: OD600, 24 h; higher = more signal, called active from +8 up or from −8 down unless noted.
Test [17] is described as follows: E. coli acrAB mutant growth effects, primary screen, E. coli filamentation inducers, strain DRC39, OD650, 24 h (AID 1178).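 Also: growth measured as culture turbidity by optical density at 650 nm; test concentration not given here.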 Conditions: higher = more signal, called active from +8 up or from −8 down unless noted.
The nature of test [18]: E. coli acrAB mutant growth effects, primary screen, E. coli filamentation inducers, strain DRC39, OD650, 48 h (AID 1179).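 Also: screen aims at cell division blockers that make cells filament.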 The note with it: E. coli DRC39 delta-acrAB growth, higher = more signal, called active from +8 up or from −8 down unless noted.
Test [19] can be described thus: RPMI8226 myeloma cell viability, profiling panel, resazurin fluorescence, basal, 24 h, PK04 Diversity Set (AID 1180).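 Also: RPMI8826 multiple myeloma cell line at 5000 cells per well; test concentration not given here.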 Conditions: higher = more signal; RPMI8226 viability, resazurin fluorescence, 24 h unless noted.
Test [20] concerns the target E3 ubiquitin-protein ligase XIAP (Homo sapiens) (UniProt P98170). Kind of test: XIAP binders, primary screen, biophysical, small-molecule microarray, fluorescence 635 nm (AID 1181).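 Also: score merges 667 nm emission and signal to noise over triplicate slides.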 Conditions: small-molecule microarray binding, higher = more signal.

Chain of Dihydroorotate dehydrogenase (quinone), mitochondrial (Plasmodium falciparum (isolate 3D7)) (Q08210 whole entry, looked up): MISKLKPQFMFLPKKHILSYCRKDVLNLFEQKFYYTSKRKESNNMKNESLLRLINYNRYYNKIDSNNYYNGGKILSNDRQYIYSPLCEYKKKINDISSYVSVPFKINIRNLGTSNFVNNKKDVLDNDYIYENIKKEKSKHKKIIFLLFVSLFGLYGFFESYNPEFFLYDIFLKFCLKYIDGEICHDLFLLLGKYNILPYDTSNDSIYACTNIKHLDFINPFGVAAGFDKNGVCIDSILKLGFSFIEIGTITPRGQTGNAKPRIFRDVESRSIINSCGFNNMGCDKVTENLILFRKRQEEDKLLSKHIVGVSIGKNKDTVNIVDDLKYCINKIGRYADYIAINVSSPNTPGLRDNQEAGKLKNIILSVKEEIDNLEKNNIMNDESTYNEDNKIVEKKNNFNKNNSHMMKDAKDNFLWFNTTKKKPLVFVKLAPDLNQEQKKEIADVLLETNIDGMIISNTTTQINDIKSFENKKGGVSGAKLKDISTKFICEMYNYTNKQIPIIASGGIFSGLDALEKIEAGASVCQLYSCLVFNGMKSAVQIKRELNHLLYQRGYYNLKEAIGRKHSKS
Chain of E3 ubiquitin-protein ligase XIAP (Homo sapiens) (P98170 whole entry, looked up): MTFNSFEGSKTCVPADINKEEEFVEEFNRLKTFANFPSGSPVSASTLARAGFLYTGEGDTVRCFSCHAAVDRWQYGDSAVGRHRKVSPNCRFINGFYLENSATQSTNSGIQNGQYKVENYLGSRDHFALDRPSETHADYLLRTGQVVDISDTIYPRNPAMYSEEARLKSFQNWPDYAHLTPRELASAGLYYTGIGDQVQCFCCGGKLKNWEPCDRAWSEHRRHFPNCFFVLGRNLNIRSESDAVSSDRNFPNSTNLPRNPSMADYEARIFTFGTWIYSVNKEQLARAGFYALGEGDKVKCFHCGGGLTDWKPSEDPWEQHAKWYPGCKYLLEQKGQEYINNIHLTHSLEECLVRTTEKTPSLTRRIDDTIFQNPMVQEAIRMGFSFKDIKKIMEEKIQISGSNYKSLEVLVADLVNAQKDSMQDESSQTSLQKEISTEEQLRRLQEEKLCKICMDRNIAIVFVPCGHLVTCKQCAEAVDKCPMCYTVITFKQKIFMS

Turning to `CC1N(P(=O)(c2ccccc2)c2ccccc2)CC(O)(c2ccccc2)CC12CC2` (stereo not given), the z-score in test [1] was -1.2 and -1.31; in [2], -0.216 and -0.899; in [3], -1.5 and -1.05; in test [4], -0.187 and -0.545; in test [5], -1.7 and -1.4; in [6], -0.722 and -1.02. Moreover, the z-score was -1.04 (inactive) and -1.11 (inactive) in test [7]; 0.655 and -0.4 in test [8]; -0.307 and -0.694 in test [9]; 0.146 (inactive) and 1.49 (inactive) in [10]; -0.964 and 0.138 in [11]; 2.47 (inactive) and 0.135 (inactive) in test [12]. In addition, the z-score in [13] is -1.13 (inactive) and -0.22 (inactive); in test [15] it was 0.495 (inactive) and 0.178 (inactive); in [16], 1.23 (inactive) and -0.154 (inactive); in [17], -0.611 (inactive) and -0.406 (inactive); in test [18] it was 0.0506 (inactive) and -0.0402 (inactive); in test [19], -1.54 and 0.553. Moreover, the composite z-score was 0.296 (inactive) and -0.264 (inactive) in [14]; -0.193 and -0.25 in [20].

For `COC(=O)C1(C)C=C2C(=C(C)C(=O)C2C)CN1` (stereo not given), the z-score was -1.32 in test [1]; -0.254 in test [2]; -1.21 in test [3]; 0.224 in test [4]; -2.24 in test [5]; -1.57 in [6]. Moreover, the z-score in test [7] is -0.482 (inactive); in [8], 0.262; in [9], -0.221; in test [10], -1.62 (inactive); in [11], -1.13; in test [12], 2.09 (inactive). The z-score in test [13] was -2.31 (inactive); in test [15], 1.53 (inactive); in test [16], 1.17 (inactive); in test [17] it was -0.608 (inactive); in [18] it was -1.64 (inactive); in test [19] it was -1.24. For the same compound, the composite z-score is -0.809 (inactive) in test [14] and 0.226 in [20].

Regarding `CN1CCC(c2ccc(CO)cc2)=CC1c1cccs1` (stereo not given), the z-score in test [1] was 0.368; in test [2] it was -0.393; in test [3], -0.153; in test [4], -2.81; in test [5], -0.157; in test [6], -1.28. The z-score was -0.581 (inactive) in test [7]; 0.554 in [8]; -0.277 in [9]; -0.103 (inactive) in test [10]; -0.792 in [11]; -1.01 (inactive) in test [12]. Also, the z-score is -0.694 (inactive) in test [13]; -0.329 (inactive) in test [15]; 1.13 (inactive) in test [16]; -0.543 (inactive) in test [17]; -0.447 (inactive) in test [18]; -0.118 in test [19]. In addition, the composite z-score in test [14] was 0.083 (inactive); in test [20] it was 0.152.

Consider `CCCc1cc2c(n1CCO)C(C)C1CN(C(=O)c3ccccc3)C(C)(C(=O)OC)C21` (stereo not given), for which the z-score in test [1] is -0.981; in [2] it was 0.348; in test [3] it was 0.436; in [4], -1.38; in [5] it was -0.875; in [6], 0.156. The z-score in [7] is -0.962 (inactive); in test [8] it was 0.719; in [9] it was -0.379; in [10], -1.04 (inactive); in test [11], -1.6; in test [12] it was 0.262 (inactive). The z-score was -1.68 (inactive) in test [13]; -0.0703 (inactive) in [15]; 0.168 (inactive) in test [16]; -0.681 (inactive) in [17]; -0.127 (inactive) in test [18]; -1.85 in [19]. Also, the results for the composite z-score in [14] and in [20] were -0.349 (inactive) and 0.612, respectively.

For the compound `OCc1ccc(C2=CC(C3CC3)N(Cc3sc4ccccc4c3Cl)CC2)cc1` (stereo not given), the z-score in test [1] is -1.09; in test [2], 0.656; in test [3] it was -0.328; in test [4], -3.17; in test [5] it was -3.29; in [6], 0.353. Also, the z-score in test [7] is 0.501 (inactive); in test [8], -0.913; in [9], -0.434; in [10], -0.497 (inactive); in test [11] it was -0.0351; in [12], -4.2 (inactive). Moreover, the z-score was -1.43 (inactive) in test [13]; -0.411 (inactive) in test [15]; 1.76 (inactive) in [16]; -1.71 (inactive) in test [17]; -1.33 (inactive) in [18]; -1.37 in test [19]. The values for the composite z-score in test [14] and in test [20] were -1.3 (inactive) and 0.539, respectively.

In the case of `C[C@@H]1Cc2c(cnc3c2CN(C)CC3)CO1`, the z-score in test [1] is 0.298; in test [2], 0.288; in test [3] it was -0.153; in [4] it was -1.39; in [5], 0.089; in [6], 0.389. Also, the z-score is 0.284 (inactive) in test [7]; -0.258 in test [8]; 0.677 in [9]; 0.707 (inactive) in [10]; 0.507 in [11]; -0.583 (inactive) in [12]. For the same compound, the z-score in test [13] was 0.335 (inactive); in test [15] it was 0.0008 (inactive); in [16], -0.498 (inactive); in [17] it was -0.151 (inactive); in [18], 0.0072 (inactive); in test [19], 0.992. Also, the composite z-score was -0.7 (inactive) in test [14] and 0.276 in test [20].

Regarding `COC(=O)[C@@]1(Cc2ccccc2)[C@H]2c3cc(C(=O)N(C)C)[nH]c3C[C@H]2CN1C(=O)c1ccccc1`, the z-score in test [1] is -1.08; in test [2], -0.0276; in test [3], -0.78; in [4] it was 0.047; in [5] it was -0.458; in [6] it was -0.592. The z-score is -0.562 (inactive) in [7]; 0.816 in test [8]; -0.807 in test [9]; 0.121 (inactive) in test [10]; -0.154 in test [11]; 0.887 (inactive) in test [12]. For the same compound, the z-score is -0.693 (inactive) in [13]; 0.0944 (inactive) in test [15]; 0.439 (inactive) in test [16]; -0.513 (inactive) in test [17]; 0.0889 (inactive) in test [18]; -0.57 in test [19]. Besides, the composite z-score is -0.434 (inactive) in test [14] and 0.215 in [20].

Take `CCCc1cc2c(n1Cc1ccco1)C(C)C1CN(C(=O)c3ccccc3)C(C)(C(=O)OC)C21` (stereo not given): the z-score was -0.136 in [1]; 0.227 in [2]; -0.369 in test [3]; -3.24 in test [4]; -2.66 in test [5]; 2.35 in test [6]. In addition, the z-score in [7] is -1.5 (inactive); in [8], 0.228; in [9], -1.53; in test [10], -1.36 (inactive); in test [11], -1.24; in [12], -0.0767 (inactive). Besides, the z-score was -1.85 (inactive) in [13]; 1.9 (inactive) in [15]; 0.264 (inactive) in test [16]; -1.25 (inactive) in [17]; -0.951 (inactive) in test [18]; -1.3 in [19]. For the same compound, the figures for the composite z-score in [14] and in test [20] were -0.455 (inactive) and 0.471, respectively.
